Assay results as given in PubChem BioAssay AID778 (Sanford-Burnham Center for Chemical Genomics, 2007).
The campaign covered roughly 96,000 compounds. About 20,000 (21%) were called active.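 The calls were made as follows: active = CYP2C19 inhibition above a set limit at 5 µM in the primary screen (cut at about 50% in these data); inactive = the rest.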 A selection follows.

Target: Cytochrome P450 2C19 (Homo sapiens) (UniProt P33261)
Assay: blockers of cytochrome P450 2C19 activity – biochemical, luminescence, ADME assay, primary screen (AID 778);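 also: plate controls were negative control wells for no effect and 2.5 mM tranylcypromine positive control for full effect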
Conditions: CYP2C19 Supersomes, luciferin-H EGE luminescence, 30 min; at 5 µM; stronger effect = higher value

Sequence of Cytochrome P450 2C19 (Homo sapiens) (P33261 whole entry, looked up): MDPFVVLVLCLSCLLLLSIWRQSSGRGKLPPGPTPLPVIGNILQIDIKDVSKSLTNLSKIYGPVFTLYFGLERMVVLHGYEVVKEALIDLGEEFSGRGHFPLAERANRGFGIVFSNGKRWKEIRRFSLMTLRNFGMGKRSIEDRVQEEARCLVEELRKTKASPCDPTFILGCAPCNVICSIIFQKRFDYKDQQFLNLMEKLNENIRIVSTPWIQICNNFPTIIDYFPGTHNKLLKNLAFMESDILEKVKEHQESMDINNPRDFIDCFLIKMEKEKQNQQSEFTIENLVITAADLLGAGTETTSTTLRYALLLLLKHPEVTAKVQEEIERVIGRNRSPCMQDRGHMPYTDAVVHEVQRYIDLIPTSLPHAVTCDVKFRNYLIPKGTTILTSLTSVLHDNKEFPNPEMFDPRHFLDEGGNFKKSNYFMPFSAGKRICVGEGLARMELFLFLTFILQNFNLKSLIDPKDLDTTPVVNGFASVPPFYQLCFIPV

| SMILES | inhibition |
| --- | --- |
| Cc1ccc(S(=O)(=O)Nc2nc(C)cc(-n3nc(C)cc3C)n2)cc1 | 22% (inactive) |
| Cc1ccc2c(c1)N(CC(=O)N1CCCc3ccccc31)C(=O)C(C)O2 (stereo unspecified) | 34.4% (inactive) |
| CCC(=O)NC(Nc1nc2ccc(C)cc2s1)(C(=O)OC)C(F)(F)F (stereo unspecified) | 85.5% (active) |
| CN(CCCC(=O)Nc1nccs1)S(=O)(=O)c1ccc(Cl)cc1 | 51% (active) |
| O=C(N/N=C/c1ccc(O)c(O)c1)C1c2ccccc2Oc2ccccc21 | -4.1% (inactive) |
| Cc1ccc(Nc2nc(C)cc(C)c2C(N)=O)cc1 | 7.6% (inactive) |
| COc1ccccc1/C=C/C1=NC(=C\N(C)C)/C(=O)O1 | 19.5% (inactive) |
| CCCN1CC=C2C(C#N)=C(N)C(C#N)(C#N)C(c3cc(OC)ccc3OC)C2C1 (stereo unspecified) | 16.6% (inactive) |
| CC(C)(O)C#Cc1ccc(C(=O)N2CCC(C(N)=O)(N3CCCCC3)CC2)cc1 | 14.8% (inactive) |
| COc1ccc(/C=N/Nc2nc3ccccc3o2)cc1OC | -0.5% (inactive) |
| COc1ccc(C(=O)Nc2ccccc2C(=O)N/N=C/c2ccccc2OC)cc1 | -5.9% (inactive) |
| Oc1c(CN2CCN(c3ccc(F)cc3)CC2)cc(Cl)c2cccnc12 | 18.8% (inactive) |
| CCOC(=O)N1CCN(c2c(NCCCN3CCCC(C)C3)c(=O)c2=O)CC1 (stereo unspecified) | 4.3% (inactive) |
| Cc1c(C(=O)NCC2CCCO2)sc2nc(-c3ccccc3)cn12 (stereo unspecified) | 27.4% (inactive) |
| CCCCCOC(=O)c1ccc(N2C(=O)C3C4C=CC(C4)C3C2=O)cc1 (stereo unspecified) | -13.5% (inactive) |
| Cc1ccc(NC(=O)CS(=O)CC(=O)N(c2ccccc2)C(C)C(=O)NC2CCCC2)cc1 (stereo unspecified) | 9.7% (inactive) |
| Cc1nc2ccccc2c(-c2ccccc2)c1C(=O)c1ccccc1 | 12% (inactive) |
| CC(=O)Nc1ccn(Cc2c(F)cccc2Cl)n1 | 48.9% (inactive) |
| O=C(c1ccc(Cl)cc1)c1cnc(Nc2ccccc2)s1 | -10.7% (inactive) |
| CCc1c(C)nc2ncnn2c1N1CCC(C(=O)NCc2ccc3c(c2)OCO3)CC1 | 17.6% (inactive) |
| c1ccc(Nc2nc(N3CCOCC3)c3ccccc3n2)cc1 | 55.6% (active) |
| CCOCCOC(=O)C1=C(C)N(C)C(=O)NC1c1ccccc1F (stereo unspecified) | 47.5% (inactive) |
| COc1ccc(-c2cc(C(F)(F)F)nc(NCc3cccnc3)n2)cc1 | 73.4% (active) |
| COc1ccc(Cl)cc1S(=O)(=O)N1CCN(CC(=O)C(C)(C)C)CC1 | 85.9% (active) |
| CCOC(=O)CC1=CC(=O)Nc2ccccc2N1 | 12.4% (inactive) |
| CC(=O)CSc1nnc(CSc2ncccn2)n1C1CCCCC1 | -8.3% (inactive) |
